Test [1] is described as follows: antimalarial activity against Dd2 strain (AID 2302;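 active = growth inhibition above 50% at the single 2 µM test dose, taken to imply half-maximal potency below 2 µM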;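 note: 0% = DMSO untreated growth and 100% = chloroquine plus artemisinin killed control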). The following applies: P. falciparum Dd2 in RBCs, LDH growth readout, 72 h; at 2 µM; stronger effect = higher value.
Test [2] in a line: human hepatoma cell viability loss – ATP luminescence, cytotoxicity control for P. falciparum antimalarial project, primary screen (AID 2303;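 active = inhibition above 50%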;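 note: 0% = DMSO wells and 100% = digitonin-killed cells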). The following applies: HepG2 viability, 24-48 h, at 10 µM, stronger effect = higher value.
Test [3] concerns the target L-lactate dehydrogenase (Plasmodium falciparum (isolate CDC / Honduras)) (UniProt Q27743). As to the kind of experiment: PfLDH activity inhibition – cell lysate, 3D7 strain, counter-screen for P. falciparum growth inhibition project (AID 2304).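 Note: 0% = vehicle and 100% = reference inhibitor.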 The following applies: P. falciparum 3D7 crude extract, LDH APAD/NBT absorbance; at 2 µM; stronger effect = higher value.
Test [4] in a line: inhibition of 3D7 malaria parasite growth – strain 3D7 (AID 2306).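 Note: 0% = DMSO wells and 100% = chloroquine plus artemisinin control wells.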 The following applies: P. falciparum 3D7 erythrocytic growth, LDH absorbance, 72 h; at 2 µM; stronger effect = higher value.
The target in test [5] is Calcium-dependent protein kinase 1 (Plasmodium falciparum (isolate 3D7)) (UniProt P62344). Nature of the test: PfCDPK1 kinase inhibitors, biochemical, TCAMS library (AID 1159585; cut-off not given, nearly all actives have IC50 up to about 0.98 µM;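 note: inhibitors leave more ATP so luminescence rises with inhibition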). The following applies: recombinant PfCDPK1, Kinase-Glo ATP depletion luminescence. (In general: In Kinase-Glo more light means more ATP remaining.)
Test [6] addresses Plasmodium falciparum protein kinase 6 (PK6, PF3D7_1337100) (UniProt Q8IDW1). As to the kind of experiment: PfPK6 kinase inhibitors, biochemical, TCAMS library (AID 1159586). The following applies: recombinant PfPK6, Kinase-Glo ATP depletion luminescence.
Test [7] has as its target Protein kinase 7 (PK7), Plasmodium falciparum 3D7 (PF3D7_0213400) (UniProt Q7YTF7). Nature of the test: inhibition of Plasmodium PK7 catalytic activity – biochemical, TCAMS antimalarial set, Kinase-Glo luminescence (AID 1159587). The following applies: recombinant PfPK7, Kinase-Glo ATP depletion luminescence.
The target of test [8] is Calcium-dependent protein kinase 4 (Plasmodium falciparum (isolate 3D7)) (UniProt Q8IBS5). Nature of the test: PfCDPK4 kinase inhibitors, biochemical, TCAMS library (AID 1159588; cut-off not given, nearly all actives have IC50 up to about 0.91 µM). The following applies: recombinant PfCDPK4, Kinase-Glo ATP depletion luminescence.

“And” between values parts separate entries of the source, which are not always exact repeats. Equal entries are not always repeated. For some assays here: Measured potencies and affinities stand elsewhere. Some compounds were tested as several samples or in several runs, with calls that do not always agree. The source made the active and inactive calls. Unless noted, the rule behind the calls is not given here.

Chain of Calcium-dependent protein kinase 1 (Plasmodium falciparum (isolate 3D7)) (P62344 whole entry, looked up): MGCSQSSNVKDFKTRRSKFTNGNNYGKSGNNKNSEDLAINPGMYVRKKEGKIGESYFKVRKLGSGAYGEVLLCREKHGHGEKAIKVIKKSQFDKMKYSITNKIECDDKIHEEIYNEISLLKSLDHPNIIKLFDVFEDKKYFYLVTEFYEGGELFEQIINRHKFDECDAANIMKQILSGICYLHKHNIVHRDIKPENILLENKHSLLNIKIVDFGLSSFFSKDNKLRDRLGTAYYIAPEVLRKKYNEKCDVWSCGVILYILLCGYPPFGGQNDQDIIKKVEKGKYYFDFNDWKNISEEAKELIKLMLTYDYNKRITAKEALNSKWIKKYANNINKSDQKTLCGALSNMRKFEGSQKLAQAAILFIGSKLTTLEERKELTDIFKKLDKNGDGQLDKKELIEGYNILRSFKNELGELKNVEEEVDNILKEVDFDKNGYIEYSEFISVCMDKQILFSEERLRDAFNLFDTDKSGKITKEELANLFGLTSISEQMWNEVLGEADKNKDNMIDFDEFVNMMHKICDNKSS
Chain of Protein kinase 7 (PK7), Plasmodium falciparum 3D7 (PF3D7_0213400) (Q7YTF7 1-343): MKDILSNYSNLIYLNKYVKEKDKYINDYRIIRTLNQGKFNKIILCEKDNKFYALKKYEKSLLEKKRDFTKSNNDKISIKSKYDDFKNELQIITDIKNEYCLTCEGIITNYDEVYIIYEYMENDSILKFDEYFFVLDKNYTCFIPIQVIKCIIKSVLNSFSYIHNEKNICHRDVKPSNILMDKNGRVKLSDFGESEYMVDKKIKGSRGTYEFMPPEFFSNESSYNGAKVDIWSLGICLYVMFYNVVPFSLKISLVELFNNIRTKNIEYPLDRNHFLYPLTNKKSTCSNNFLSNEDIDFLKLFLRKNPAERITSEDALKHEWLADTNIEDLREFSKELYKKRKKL
Chain of L-lactate dehydrogenase (Plasmodium falciparum (isolate CDC / Honduras)) (Q27743 whole entry, looked up): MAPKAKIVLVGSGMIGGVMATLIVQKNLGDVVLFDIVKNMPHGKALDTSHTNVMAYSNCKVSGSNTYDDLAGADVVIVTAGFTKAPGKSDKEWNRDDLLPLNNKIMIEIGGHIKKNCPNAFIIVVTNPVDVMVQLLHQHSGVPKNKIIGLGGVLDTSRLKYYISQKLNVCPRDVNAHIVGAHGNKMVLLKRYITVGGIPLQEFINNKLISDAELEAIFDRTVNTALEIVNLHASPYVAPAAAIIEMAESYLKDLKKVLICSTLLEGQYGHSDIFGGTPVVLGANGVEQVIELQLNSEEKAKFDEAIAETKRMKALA
Chain of Plasmodium falciparum protein kinase 6 (PK6, PF3D7_1337100) (Q8IDW1 1-305): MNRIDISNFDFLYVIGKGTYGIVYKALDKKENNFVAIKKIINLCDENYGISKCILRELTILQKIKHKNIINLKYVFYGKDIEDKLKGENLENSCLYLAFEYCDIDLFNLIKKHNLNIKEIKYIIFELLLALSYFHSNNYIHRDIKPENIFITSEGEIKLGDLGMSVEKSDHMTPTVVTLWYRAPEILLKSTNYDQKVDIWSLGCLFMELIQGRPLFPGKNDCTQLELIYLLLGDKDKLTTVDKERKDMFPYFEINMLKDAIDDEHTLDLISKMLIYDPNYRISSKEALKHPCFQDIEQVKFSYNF
Chain of Calcium-dependent protein kinase 4 (Plasmodium falciparum (isolate 3D7)) (Q8IBS5 whole entry, looked up): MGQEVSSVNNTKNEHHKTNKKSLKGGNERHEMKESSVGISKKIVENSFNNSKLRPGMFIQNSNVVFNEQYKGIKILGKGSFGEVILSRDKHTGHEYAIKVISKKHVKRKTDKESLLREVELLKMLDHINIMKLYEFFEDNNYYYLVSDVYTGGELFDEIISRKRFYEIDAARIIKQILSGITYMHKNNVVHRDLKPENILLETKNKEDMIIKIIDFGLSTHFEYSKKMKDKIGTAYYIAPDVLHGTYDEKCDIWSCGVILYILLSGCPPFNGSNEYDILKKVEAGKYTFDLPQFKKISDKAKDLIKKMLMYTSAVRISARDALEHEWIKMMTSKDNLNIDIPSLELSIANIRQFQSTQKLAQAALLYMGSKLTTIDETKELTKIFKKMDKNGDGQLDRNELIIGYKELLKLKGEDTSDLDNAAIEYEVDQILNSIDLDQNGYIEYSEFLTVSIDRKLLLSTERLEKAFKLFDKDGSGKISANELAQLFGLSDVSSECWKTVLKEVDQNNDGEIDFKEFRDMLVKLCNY

For `Cc1ccccc1C1=CCN(CCCN2c3ccccc3Sc3ccc(Cl)cc32)CC1`, the results for the growth inhibition in test [1] and in test [4] were 30% (inactive) and 90% (active), respectively. Besides, the inhibition (usually the drop in the measured response relative to a control, in per cent) was 14% (inactive) in test [2] and 5% (inactive) in test [3]. In addition, the outcome in test [5], in test [6], in test [7] and in test [8] was inactive.
On to `OC1(CNCc2ccccc2)CCN(CCc2c[nH]c3ccc(F)cc23)CC1`, for which the growth inhibition in test [1] is 4% (inactive); in test [4], 100% (active). In addition, the results for the inhibition in test [2] and in test [3] were 39% (inactive) and -2% (inactive), respectively. Besides, the outcome in test [5], in test [6], in test [7] and in test [8] was inactive.
For `COc1ccc2[nH]cc(C3=CCN(Cc4ccccc4)CC3)c2c1`, the figures for the growth inhibition in test [1] and in test [4] were 84% (active) and 90% (active), respectively. In addition, the results for the inhibition in test [2] and in test [3] were 51% (active) and -5% (inactive), respectively. The outcome in test [5], in test [6], in test [7] and in test [8] was inactive.
With `O=C(NC1CCC(CN2CCC(c3c[nH]c4ccccc34)CC2)CC1)c1cn(Cc2ccccc2)c2ccccc12` (stereo unspecified), the values for the growth inhibition in test [1] and in test [4] were 48% (inactive) and 91% (active), respectively. Further, the results for the inhibition in test [2] and in test [3] were 84% (active) and -3% (inactive), respectively. Also, the outcome in test [5], in test [6], in test [7] and in test [8] was inactive.
Consider `COc1ccc2[nH]cc(C3C[C@H]4CC[C@@H](C3)N4CCC3CCN(C(=O)/C=C/c4ccc(Cl)c(Cl)c4)CC3)c2c1` (stereo partly specified), for which the growth inhibition in test [1] is 80% (active); in test [4], 101% (active). Besides, the inhibition in test [2] was 38% (inactive); in test [3], 5% (inactive). Moreover, the outcome in test [5], in test [6], in test [7] and in test [8] was inactive.
For `Cc1[nH]c2ccccc2c1C1=CCN(CCN2CCOc3c(Br)cccc3C2=O)CC1`, the figures for the growth inhibition in test [1] and in test [4] were 76% (active) and 97% (active), respectively. The inhibition was 15% (inactive) in test [2] and -3% (inactive) in test [3]. For the same molecule, the outcome in test [5], in test [6], in test [7] and in test [8] was inactive.
On to `CN(C)c1cccc(NC(=O)N[C@H]2N=C(c3ccccc3)c3ccccc3N(CC(=O)N3CCCC3)C2=O)c1`, for which the growth inhibition in test [1] and in test [4] was 98% (active) in each case. The inhibition was -5% (inactive) in test [2] and -4% (inactive) in test [3]. Moreover, the outcome in test [5], in test [6], in test [7] and in test [8] was inactive.
Take `O=C(Nc1ccc(CN2CCC(c3c[nH]c4ccc(O)cc34)CC2)cc1)c1ccc(-c2ccccc2)cc1`: the growth inhibition in test [1] and in test [4] was 100% (active) in each case. Moreover, the inhibition is 33% (inactive) in test [2] and 1% (inactive) in test [3]. Besides, the result in test [5], in test [6], in test [7] and in test [8] was inactive.
For `O=C(NC1CCC(CN2CCC(c3c[nH]c4ccccc34)CC2)CC1)c1cc(-c2ccccc2Cl)n(-c2cccc(Cl)c2)n1` (stereo unspecified), the figures for the growth inhibition in test [1] and in test [4] were 24% (inactive) and 95% (active), respectively. Further, the inhibition in test [2] was 58% (active); in test [3] it was 4% (inactive). The outcome in test [5], in test [6], in test [7] and in test [8] was inactive.
Take `O=C(/C=C/c1c(Cl)cccc1Cl)NC1CCC(CN2CCC(c3c[nH]c4ccccc34)CC2)CC1` (stereo unspecified): the growth inhibition in test [1] is 42% (inactive) and 21% (inactive); in test [4], 93% (active) and 100% (active). For the same molecule, the inhibition in test [2] was 54% (active) and 39% (inactive); in test [3], -4% (inactive) and 4% (inactive). The outcome in test [5], in test [6], in test [7] and in test [8] was inactive.
`O=C(C=Cc1ccc([N+](=O)[O-])cc1)NC1CCC(CN2CCC(c3c[nH]c4ccccc34)CC2)CC1` (stereo unspecified): the growth inhibition in test [1] was 61% (active) and 81% (active); in test [4] it was 102% (active) and 101% (active). Further, the inhibition in test [2] is 30% (inactive) and 34% (inactive); in test [3] it was -3% (inactive). The outcome in test [5], in test [6], in test [7] and in test [8] was inactive.
Take `O=C(/C=C/c1ccc(Cl)cc1Cl)NC1CCC(CN2CCC(c3c[nH]c4ccccc34)CC2)CC1` (stereo unspecified): the growth inhibition in test [1] was 79% (active); in test [4], 101% (active). Further, the inhibition in test [2] is 37% (inactive); in test [3], 7% (inactive). Further, the result in test [5], in test [6], in test [7] and in test [8] was inactive.
Turning to `COc1coc(C(=O)NC2CCN(CC3(c4ccc(Cl)cc4)CCC3)CC2)c1OC`, the growth inhibition in test [1] and in test [4] was 96% (active) throughout. In addition, the inhibition was 2% (inactive) in test [2] and -3% (inactive) in test [3]. The result in test [5], in test [6], in test [7] and in test [8] was inactive.
On to `CC(Cc1ccc(OCCOc2ccccc2)cc1)NCC(O)c1cccc(C(F)(F)F)c1` (stereo unspecified), for which the figures for the growth inhibition in test [1] and in test [4] were 76% (active) and 91% (active), respectively. In addition, the inhibition in test [2] was 16% (inactive); in test [3], -6% (inactive). Moreover, the result in test [5], in test [6], in test [7] and in test [8] was inactive.
Consider `CC[C@H]1CN2CC[C@H]1C[C@@H]2[C@@H](OC(=O)c1ccc(Cl)cc1)c1ccnc2ccc(OC)cc12`, for which the growth inhibition was -3% (inactive) in test [1] and 89% (active) in test [4]. The inhibition in test [2] is -18% (inactive); in test [3], -1% (inactive). Besides, the result in test [5], in test [6], in test [7] and in test [8] was inactive.
As for `CC[C@H]1CN2CC[C@H]1C[C@H]2[C@@H](O)c1cc(OCCCN(C)C)nc2ccc(OC)cc12`, the growth inhibition in test [1] was 8% (inactive); in test [4] it was 99% (active). The inhibition was -7% (inactive) in test [2] and -2% (inactive) in test [3]. The result in test [5], in test [6], in test [7] and in test [8] was inactive.
As for `CC[C@H]1CN2CC[C@@H]1C[C@H]2[C@H](O)c1ccnc2ccc(Cl)cc12`, the growth inhibition in test [1] was 98% (active); in test [4], 100% (active). The inhibition in test [2] was -3% (inactive); in test [3], 2% (inactive). Further, the outcome in test [5], in test [6], in test [7] and in test [8] was inactive.
Turning to `CC[C@H]1CN2CC[C@@H]1C[C@H]2[C@H](O)c1cc(-c2c(C)noc2C)nc2ccc(OC)cc12`, the results for the growth inhibition in test [1] and in test [4] were 98% (active) and 100% (active), respectively. The results for the inhibition in test [2] and in test [3] were 4% (inactive) and -1% (inactive), respectively. In addition, the result in test [5], in test [6], in test [7] and in test [8] was inactive.
With `CC(=O)N(Cc1ccc(-c2ccc(CNCCc3ccccc3)cc2)cc1)C1CCN(Cc2ccccc2)CC1`, the figures for the growth inhibition in test [1] and in test [4] were 15% (inactive) and 95% (active), respectively. For the same molecule, the values for the inhibition in test [2] and in test [3] were 45% (inactive) and -2% (inactive), respectively. The outcome in test [5], in test [6], in test [7] and in test [8] was inactive.
For the molecule `O=C(/C=C/c1ccc(Cl)c(Cl)c1)N1CCC(CN2CCC(c3c(Br)[nH]c4ccccc34)CC2)CC1`, the growth inhibition was 99% (active) in test [1] and 100% (active) in test [4]. Also, the inhibition in test [2] is 41% (inactive); in test [3] it was -4% (inactive). In addition, the result in test [5], in test [6], in test [7] and in test [8] was inactive.
In the case of `COc1cccc(C2(C)CCN(CCCCNC(=O)c3ccc(NC(=O)c4ccc(Cl)cc4)cc3)CC2)c1`, the growth inhibition in test [1] was 72% (active); in test [4] it was 97% (active). Also, the inhibition was 19% (inactive) in test [2] and 8% (inactive) in test [3]. The outcome in test [5], in test [6], in test [7] and in test [8] was inactive.
As for `NC(=O)CN1CC=C(c2c[nH]c3ccc(Br)cc23)CC1`, the growth inhibition was 0% (inactive) in test [1] and 83% (active) in test [4]. Moreover, the inhibition in test [2] was 30% (inactive); in test [3], -12% (inactive). The result in test [5], in test [6], in test [7] and in test [8] was inactive.

For the origin of these results see PubChem BioAssay.
